Assay outcomes as filed in PubChem BioAssay.
Spn DPM-DC inh – S. pneumoniae DPM-DC inhibition | purified DPM-DC, PK/LDH coupled NADH fluorescence | calls only at 10 µM | actives 0.49% (n = 65,000) | AID 556;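 active = the 320 compounds with the highest percent inhibition in the single-dose primary screen, excluding strongly autofluorescent ones, cut at about 32% in these data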;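 also: kinetic rate of NADH fluorescence loss reporting ADP formed by the decarboxylase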
A340 absorber – compounds absorbing at 340 nm. compound absorbance at 340 nm, fold over control. fold change at 10 µM. 65,000 tested, under 10 active;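 active = at 10 µM dose, initial 340 nm absorbance at least 2 fold that of control wells; inactive = change under 2 fold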;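 also: initial absorbance extrapolated from kinetic A340 decline of NADH oxidation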
Spn MK inh – blocks S. pneumoniae mevalonate kinase; actives 0.48% (n = 65,000); inhibition, % at 10 µM; purified MK, PK/LDH-coupled NADH absorbance 340 nm;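 active = ranked among the strongest by inhibition in the single 10 µM screen, a fixed top-ranked set picked for dose follow-up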
Fluor 339 460 – intrinsic fluorescence of library compounds, ex339/em460 – biochemical, MLSMR library, data from DPM-DC assay, artefact control, profiling panel; actives 5.5% (n = 65,000); compound autofluorescence, ex339/em460 nm, NADH buffer; active compounds read high; 1 = no-compound wells, NADH background; fluorescence fold increase at 10 µM;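 active = at 10 µM, mean starting fluorescence two-fold or more over control wells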;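 also: signal is the first read of a kinetic run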
NADH enzymes – inhibitors of enzymes used to reach an NAD/NADH endpoint | coupled PK/LDH NADH assays, four targets | IC50, µM (highest dose often 10 µM), inactives show at the highest dose inhibition | actives 0.02% (n = 65,000) | AID 774;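 active = single-dose screening hits from any of four coupled enzyme assays that gave an IC50 when retested across doses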;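 also: the DPM-DC format reads NADH fluorescence rather than 340 nm absorbance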
PMK inhibit – inhibitors of Streptococcus pneumoniae phosphomevalonate kinase; actives 0.49% (n = 65,000); purified PMK, PK/LDH-coupled NADH absorbance 340 nm; inhibition, % at 10 µM;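 active = top-ranked compounds by inhibition in the single 10 µM screen, taking a fixed number of the strongest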;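 also: 0% = full reaction with DMSO carrier and 100% = background rate without enzyme reaction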
Starred values were filed as active, the others as inactive. An excerpt weighted towards active compounds, which were near 6.5% of everything screened.

`Cc1nn(-c2ccccn2)c2c1C(c1ccsc1)C1=C(CCCC1=O)N2` (stereo not given) gave A340 absorber 1.1, Spn MK inh 0, Fluor 339 460 4.9*, NADH enzymes 5% and PMK inhibit 9.
For C=CCn1cnc2c(c1=O)c1nc3ccccc3nc1n2Cc1ccccc1 the results were Spn DPM-DC inh inactive, A340 absorber 1, Spn MK inh 7, Fluor 339 460 3*, NADH enzymes 15% and PMK inhibit 15.
`CCn1cc(C(=O)NCc2ccc3c(c2)OCO3)c(=O)c2cc(F)c(N3CCN(C)CC3)cc21` gave Spn DPM-DC inh inactive, A340 absorber 1.1, Spn MK inh 7, Fluor 339 460 2.2*, NADH enzymes 11% and PMK inhibit 2.
`COc1ccc(Cn2c3nc4ccccc4nc3c3c(=O)n(Cc4ccco4)c(C)nc32)cc1` gave Spn DPM-DC inh inactive, A340 absorber 1.1, Spn MK inh 3, Fluor 339 460 1.6, NADH enzymes 5% and PMK inhibit 0.
For COc1ccc2c(c1)[nH]c1c(=O)n(CCN3CCCC3)cnc12 the results were Spn DPM-DC inh inactive, A340 absorber 1.1, Spn MK inh 8, Fluor 339 460 0.91, NADH enzymes 7% and PMK inhibit 9.
`Cn1c(SC/C=C/c2ccccc2)nnc1-c1ccco1` gave Spn DPM-DC inh inactive, A340 absorber 1, Spn MK inh 5, Fluor 339 460 1.1, NADH enzymes 3% and PMK inhibit 0.
Screening CCOC(=O)C1=C(N)OC2=C(C(=O)CCC2)C1c1ccc(C)s1 (stereo not given) returned Spn DPM-DC inh inactive, A340 absorber 1, Spn MK inh 1, Fluor 339 460 1.1, NADH enzymes 15% and PMK inhibit 37*.
`Cc1cc(Nc2ccc(Br)cc2F)n2nc(C)nc2n1` gave Spn DPM-DC inh inactive, A340 absorber 1, Spn MK inh 11, Fluor 339 460 1.1, NADH enzymes 10% and PMK inhibit 10.
Screening O=C(COc1ccccc1)Nc1nnc(-c2ccccc2)o1 returned Spn DPM-DC inh inactive, A340 absorber 1, Spn MK inh 9, Fluor 339 460 1.1, NADH enzymes 6% and PMK inhibit 3.
For Cc1c(-n2cc(C(=O)O)c(=O)c3cc(F)c(N4CCCC4)c(F)c32)c(=O)n(-c2ccccc2)n1C the results were Spn DPM-DC inh inactive, A340 absorber 1.1, Spn MK inh 11, Fluor 339 460 1.7, NADH enzymes 14% and PMK inhibit 0.
Screening N#Cc1c(-c2cccs2)cc(-c2cccnc2)nc1N returned A340 absorber 1.1, Spn MK inh 0, Fluor 339 460 3.8*, NADH enzymes 2% and PMK inhibit 3.
CC(=O)NC1(C(F)(F)F)C(=O)NC(C)=C1C#N (stereo not given) was read as Spn DPM-DC inh inactive, A340 absorber 1.1, Spn MK inh 0, Fluor 339 460 1.1, NADH enzymes 0% and PMK inhibit 0.
Screening CC(=O)OC1=C(C#N)Cn2ccc3cccc1c32 returned A340 absorber 1.1, Spn MK inh 9, Fluor 339 460 3.9*, NADH enzymes 7% and PMK inhibit 5.
Screening Cn1c(-c2ccc(CN3CCCCC3)o2)nc2ccccc21 returned Spn DPM-DC inh inactive, A340 absorber 1.1, Spn MK inh 0, Fluor 339 460 2.1*, NADH enzymes 3% and PMK inhibit 2.
Screening CCc1cc2c(NCCN3CCCCC3)ncnc2s1 returned Spn DPM-DC inh inactive, A340 absorber 1, Spn MK inh 2, Fluor 339 460 1.1, NADH enzymes 9% and PMK inhibit 24.
For Cc1ccc(-c2cc(-c3ccc(Cl)cc3)c(C#N)c(N)n2)o1 the results were A340 absorber 1, Spn MK inh 13, Fluor 339 460 3.8*, NADH enzymes 7% and PMK inhibit 0.
`CCc1ccc(C2C3=C(CC(C)(C)CC3=O)Nc3c2c(=O)[nH]c2nc(C)nn32)cc1` (stereo not given) gave A340 absorber 1.1, Spn MK inh 0, Fluor 339 460 3.4*, NADH enzymes 0% and PMK inhibit 0.
`c1ccc(-c2ccccc2-n2cnnn2)cc1` gave Spn DPM-DC inh inactive, A340 absorber 1, Spn MK inh 9, Fluor 339 460 1.1, NADH enzymes 3% and PMK inhibit 0.
